Key:
Assay in all cases: PBM binding z-score (relative to random genomic background probes); higher = stronger binding; sequences stand for … in GC…GCGATTGACAGCGTAGAATGAAGG
[1] = system: PPARg:RXRa DBDmut IVT, anti-RXR (DBD mutation: RXRa K156A/R161A, NR concentration 270 nM, RXRa partner concentration 90 nM)
In short: (§1)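 Binding z-scores were set against random background probes. The data came from custom Agilent 4×180K protein-binding microarrays carrying double-stranded probes with 34-nt variable regions, incubated 1 h with ligand-free nuclear receptor dimers. Partner-specific antibodies detected binding, and scanned fluorescence was regression-normalized.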

[2] = system: PPARg:RXRa IVT, anti-PPARg (NR concentration 270 nM, RXRa partner concentration 90 nM)
In short: as §1

[3] = system: PPARg DBDmut:RXRa IVT, anti-PPARg (DBD mutation: PPARg1 K132A/R137A, NR concentration 270 nM, RXRa partner concentration 90 nM)
In short: as §1

[4] = system: PPARg DBDmut IVT, anti-PPARg (DBD mutation: PPARg1 K132A/R137A, NR concentration 270 nM)
In short: as §1

[5] = system: PPARg homodimer (NR concentration 180 nM)
In short: as §1

[6] = system: PXR:RXRa (NR concentration 270 nM, RXRa partner concentration 90 nM)
In short: as §1

[7] = system: PXR homodimer (NR concentration 270 nM)
In short: as §1

[8] = system: RARa:RXR (NR concentration 270 nM, RXRa partner concentration 90 nM)
In short: as §1

[9] = system: RARa homodimer (NR concentration 270 nM)
In short: as §1

[10] = system: RARb:RXRa (NR concentration 270 nM, RXRa partner concentration 90 nM)
In short: as §1

| Sequence | PBM binding z-score [1] | PBM binding z-score [2] | PBM binding z-score [3] | PBM binding z-score [4] | PBM binding z-score [5] | PBM binding z-score [6] | PBM binding z-score [7] | PBM binding z-score [8] | PBM binding z-score [9] | PBM binding z-score [10] |
| --- | --- | --- | --- | --- | --- | --- | --- | --- | --- | --- |
| TCATATAAGTAAAGGTGAAAGTCGAACGATATGA | 2.2 | 1.58 | 1.17 | 1.46 | 0.731 | 0.97 | 0.241 | 1.59 | 0.59 | 1.99 |
| GCAGACAGGTGAAACGCAGGTAAGTCAGGGTGGC | 0.702 | 0.327 | -0.327 | -0.89 | -0.504 | -0.471 | -0.705 | 0.101 | -0.533 | 0.61 |
| AGAATGAAGTTATACGTAGATCAGGGAAGAAAGT | -0.998 | -0.385 | 1.2 | 0.896 | -0.353 | -0.161 | 0.326 | -0.215 | 0.239 | -0.131 |
| TCATATAGATAATACAGGTGAAAGTCGGCATCTA | 2.86 | 1.53 | 1.59 | 1.15 | 0.855 | 0.717 | 0.495 | 1.04 | 2.03 | 0.481 |
| TGTCAAAGTTGAAAGGTAACGTAAGTATCCACAC | -0.206 | 3.18 | 0.664 | 0.491 | 0.376 | 1.38 | 0.066 | 2.56 | 0.0354 | 2.15 |
| TTGCCTAGGTCATGGGCCAGTATACCACGCGAAC | 1.44 | 3.33 | 0.457 | 0.0191 | 0.932 | 1.95 | -0.21 | 2.8 | -0.254 | 4.07 |
| ACTATGAGTTGACTTAGGGCAACCGATACGACGC | 0.0745 | 0.378 | 0.38 | 1.61 | 0.141 | 0.608 | 0.888 | 1.09 | 0.486 | 0.974 |
| TTACCGAGGTGAGCTGAGGTCGTTGATCCAACTC | 1.35 | 2.15 | 0.433 | -0.145 | -0.159 | 5.27 | 0.0419 | 2.36 | -0.912 | 1.76 |
| GTACCAAGGTGAATCGGTCGTTGATGAGTAGGCG | 1.93 | 2.44 | -0.354 | -0.848 | -0.00106 | -0.262 | -0.354 | 0.293 | -0.11 | 1.67 |
| CCTACTGGGCCATCAGGGCATTGATATCAACGTT | 3.95 | 3.99 | 0.633 | 0.588 | -0.00622 | -0.679 | -0.548 | -0.889 | -0.828 | 0.358 |
| GCTAGCAGGCCATTTGGGTCATTCAATGACGGGC | 2.06 | 2.04 | -1.48 | -1.11 | -0.184 | 0.822 | 0.976 | 0.854 | -0.862 | 1.28 |
| CCTACTGGGTCAAAAAGGTCATTGATGCCGATAA | 5.6 | 6.85 | 0.701 | -0.419 | 4.23 | 6.02 | 9.56 | 6.15 | 2.31 | 4.66 |
| GGAAAGAGGGCATTCGAGTTGATAGCATGGCGAT | 2.82 | 1.52 | 0.272 | 0.297 | 0.828 | 4.41 | 1.31 | 1.75 | 0.298 | 2.24 |
| GATACAGGGTCAGCTGGAGGCCAGAGTATGGAAA | 1.09 | 2.28 | -0.601 | -0.834 | 2.9 | 3.53 | -0.0691 | 5.12 | 0.139 | 4.3 |
| GATACAGGGTCAGCTAGAGGCCAGAGTCTGGAAA | 1.42 | 2.41 | -0.329 | -0.829 | 2.68 | 3.16 | -0.43 | 4.74 | 0.22 | 4.16 |
| CGTGCAAGGTCAGCAGGTCAGTGAAAGCGACGTG | 3.36 | 3.96 | -0.142 | 0.527 | 2.62 | 3.87 | 0.564 | 4.71 | 0.769 | 5.35 |
| CGAACGAGGGCATGAGTTGGTAGCAAATGCCGAT | 2.72 | 1.66 | 0.738 | -0.612 | -0.306 | 0.171 | -0.43 | 0.384 | -0.55 | 1.81 |
| GCTAGTTGGTCAGTACAAGGTCACACACCGGTCG | 0.892 | 2.35 | -0.0423 | 0.196 | 2.2 | 3.74 | 1.58 | 3.91 | 0.633 | 3.36 |
| TAGCCTGGGTCATTGGGCCAGTATAGTACGCATC | 1.27 | 3.57 | 0.337 | -0.475 | 0.764 | 1.44 | -1.02 | 2.07 | -0.67 | 3.34 |
| TCGAGTAGTTTACCAATGGGGCATTCAGCTTTCT | 0.933 | -0.146 | -0.382 | 0.0492 | -0.418 | -0.0619 | -0.235 | 0.338 | -0.982 | 0.0508 |
| ACTGGGAGGACAAAGGTCAGAGCTACGCCAGTGA | 0.413 | 3.95 | 0.328 | 0.253 | 4.03 | 4.16 | 0.638 | 5.46 | 1.31 | 4.64 |
| ATCTATAGGTAAAAGTTCAGTGAATCCCGAGGAT | 1.4 | 3.05 | 1.78 | 1.92 | 1.04 | 2.17 | 1.35 | 1.84 | 1.06 | 2.29 |
| CAAACTAGGTGAAAGGTCAAAGTCGAGCCAACCA | 8.64 | 9.19 | 5.27 | 2.48 | 8.98 | 6.14 | 1.76 | 8 | 3.76 | 5.05 |

From the supplement of paper PMC6555819
